# Data: PubChem BioAssay AID1159580 (chemical genetic matrix, 2015)
# Among all 5,500 compounds or so, about 2,000 (36%) were called active. Inconclusive results (about 18%) are left out. The list shows a part of the results. A number with no mark means an inactive call. Rule as the data show it: active = normalized growth mostly below about 0.91 (no sharp cut-off); inconclusive = no clear call, values can overlap the other calls; inactive = mostly above about 0.92.
# Experiment: chemical genetic growth profiling, strain panel (AID 1159580);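 also: tested at 20 µM; growth read once vehicle control cultures reached saturation at 30 °C; 1 = growth at the plate median or of vehicle wells; lower values mean less growth of the strain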
# Settings: S. cerevisiae deletion strains, growth OD
# [1] = locus YAL013W, strain DEP1, hits give low values
# [2] = locus YGR078C, strain PAC10, hits give low values
# [3] = locus YMR263W, strain SAP30, hits give low values
# [4] = locus YMR307W, strain GAS1, hits give low values
# [5] = locus YNL322C, strain KRE1, hits give low values
# [6] = locus YPL241C, strain CIN2, hits give low values
smiles,measurement,setting,value
COC(OC)c1ccc(C#N)c(=S)[nH]1,normalized growth,[1],1.01
same,normalized growth,"locus YBR229C, strain ROT2, hits give low values",1.02
same,normalized growth,"locus YCL061C, strain MRC1, hits give low values",1.01
same,normalized growth,"locus YDL101C, strain DUN1, hits give low values",1
same,normalized growth,"locus YDL134C, strain PPH21, hits give low values",1.01
same,normalized growth,"locus YDR150W, strain NUM1, hits give low values",0.996
same,normalized growth,"locus YEL061C, strain CIN8, hits give low values",1.01
same,normalized growth,[2],0.989
same,normalized growth,"locus YHR030C, strain SLT2, hits give low values",1.08
same,normalized growth,"locus YHR087W, strain rtc3, hits give low values",1.03
same,normalized growth,"locus YJL187C, strain SWE1, hits give low values",0.994
same,normalized growth,"locus YJR043C, strain POL32, hits give low values",1.01
same,normalized growth,"locus YJR075W, strain HOC1, hits give low values",1
same,normalized growth,"locus YLR039C, strain RIC1, hits give low values",1.05
same,normalized growth,"locus YLR058C, strain SHM2 (second series), hits give low values",1.01
same,normalized growth,"locus YLR085C, strain ARP6, hits give low values",1.16
same,normalized growth,"locus YLR262C, strain YPT6, hits give low values",1
same,normalized growth,"locus YML094W, strain GIM5, hits give low values",1.04
same,normalized growth,"locus YMR219W, strain ESC1, hits give low values",1.01
same,normalized growth,[3],1.02
same,normalized growth,[4],1.06
same,normalized growth,"locus YNL153C, strain GIM3, hits give low values",1
same,normalized growth,"locus YNL298W, strain CLA4 (second series), hits give low values",1.02
same,normalized growth,[5],1.01
same,normalized growth,"locus YNR030W, strain Alg12, hits give low values",0.992
same,normalized growth,"locus YPL055C, strain LGE1, hits give low values",1.04
same,normalized growth,[6],1.11
same,normalized growth,"locus YPR135W, strain CTF4, hits give low values",1.1
CCC1(O)C(=O)OCc2c1cc1n(c2=O)Cc2cc3ccccc3nc2-1 (centres undefined),normalized growth,[1],0.872 (active)
same,normalized growth,"locus YAL040C, strain CLN3, hits give low values",0.953
same,normalized growth,"locus YCL061C, strain MRC1 (second series), hits give low values",0.977
same,normalized growth,"locus YDR363W, strain ESC2, hits give low values",0.724 (active)
same,normalized growth,"locus YER002W, strain NOP16, hits give low values",0.971
same,normalized growth,[2],1.01
same,normalized growth,"locus YGR229C, strain SMI1, hits give low values",0.672 (active)
same,normalized growth,[3],0.98
same,normalized growth,[4],0.904 (active)
same,normalized growth,"locus YNL128W, strain TEP1, hits give low values",0.906
same,normalized growth,"locus YNL175C, strain NOP13, hits give low values",0.998
same,normalized growth,"locus YNL197C, strain WHI3, hits give low values",0.976
same,normalized growth,"locus YNL224C, strain SQS1, hits give low values",0.897 (active)
same,normalized growth,[5],0.971
same,normalized growth,"locus YOR083W, strain WHI5 (second series), hits give low values",0.867 (active)
same,normalized growth,[6],0.984
